Legend:
Assay in all cases: log2 ratio of Biotin-Ahx-Ub-VS probe labelling (fragment/DMSO); higher = less target engagement (more negative = stronger competition), active = hit call of the paper (q ≤ 0.05, log2 ratio ≤ -1)
Conditions in all cases: compound concentration: 200 uM; treatment time: 3 h
USP34 = USP34 (UniProt Q70CQ2)
Method in brief: (§1)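 Global-median-normalised Spectronaut label-free quantities were compared by unpaired t-test, and values are average log2 ratios of fragment over vehicle. Only proteins with ≥2 unique peptides were used. HEK293T lysate (495 µg per sample) was treated in triplicate with fragment at 200 µM or vehicle for 3 h and then with Biotin-Ahx-Ub-VS at 0.5 µM final for 1 h. Labelled DUBs were then NeutrAvidin-enriched, digested with LysC and trypsin, and run by diaPASEF LC-MS/MS.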

USP36 = target: T1, USP36 (UniProt Q9P275)
T1 sequence (whole entry): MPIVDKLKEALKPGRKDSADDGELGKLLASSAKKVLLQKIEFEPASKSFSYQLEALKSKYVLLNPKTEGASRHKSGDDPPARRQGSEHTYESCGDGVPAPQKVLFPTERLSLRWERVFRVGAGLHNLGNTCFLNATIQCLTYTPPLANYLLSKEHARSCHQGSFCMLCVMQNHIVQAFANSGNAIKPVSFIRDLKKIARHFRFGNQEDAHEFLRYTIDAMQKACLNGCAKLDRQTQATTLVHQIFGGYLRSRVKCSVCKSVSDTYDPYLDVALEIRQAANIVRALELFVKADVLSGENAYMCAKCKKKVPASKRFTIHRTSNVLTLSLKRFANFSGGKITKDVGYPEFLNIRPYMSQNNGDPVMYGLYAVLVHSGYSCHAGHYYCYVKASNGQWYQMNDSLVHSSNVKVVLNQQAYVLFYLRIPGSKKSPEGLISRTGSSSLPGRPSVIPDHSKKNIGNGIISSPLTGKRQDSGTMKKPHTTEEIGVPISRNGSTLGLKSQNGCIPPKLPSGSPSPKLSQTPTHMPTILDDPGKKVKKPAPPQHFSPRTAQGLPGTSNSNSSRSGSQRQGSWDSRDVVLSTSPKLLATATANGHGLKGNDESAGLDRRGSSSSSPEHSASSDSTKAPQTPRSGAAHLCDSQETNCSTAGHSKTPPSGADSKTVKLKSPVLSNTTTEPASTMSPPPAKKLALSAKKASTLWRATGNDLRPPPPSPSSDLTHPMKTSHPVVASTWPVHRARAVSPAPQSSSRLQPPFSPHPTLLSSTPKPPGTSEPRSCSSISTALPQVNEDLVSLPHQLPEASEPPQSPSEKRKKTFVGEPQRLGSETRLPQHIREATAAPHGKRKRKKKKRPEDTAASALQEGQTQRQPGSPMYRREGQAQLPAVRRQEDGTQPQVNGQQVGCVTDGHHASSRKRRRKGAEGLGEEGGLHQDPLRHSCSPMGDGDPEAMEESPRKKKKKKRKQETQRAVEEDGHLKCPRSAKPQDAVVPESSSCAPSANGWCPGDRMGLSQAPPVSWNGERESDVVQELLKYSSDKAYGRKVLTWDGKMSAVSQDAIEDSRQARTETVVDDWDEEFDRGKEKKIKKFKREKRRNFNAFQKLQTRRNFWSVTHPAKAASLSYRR
Method in brief: as §1

USP38 = target: T2, USP38 (UniProt Q8NB14)
T2 sequence (whole entry): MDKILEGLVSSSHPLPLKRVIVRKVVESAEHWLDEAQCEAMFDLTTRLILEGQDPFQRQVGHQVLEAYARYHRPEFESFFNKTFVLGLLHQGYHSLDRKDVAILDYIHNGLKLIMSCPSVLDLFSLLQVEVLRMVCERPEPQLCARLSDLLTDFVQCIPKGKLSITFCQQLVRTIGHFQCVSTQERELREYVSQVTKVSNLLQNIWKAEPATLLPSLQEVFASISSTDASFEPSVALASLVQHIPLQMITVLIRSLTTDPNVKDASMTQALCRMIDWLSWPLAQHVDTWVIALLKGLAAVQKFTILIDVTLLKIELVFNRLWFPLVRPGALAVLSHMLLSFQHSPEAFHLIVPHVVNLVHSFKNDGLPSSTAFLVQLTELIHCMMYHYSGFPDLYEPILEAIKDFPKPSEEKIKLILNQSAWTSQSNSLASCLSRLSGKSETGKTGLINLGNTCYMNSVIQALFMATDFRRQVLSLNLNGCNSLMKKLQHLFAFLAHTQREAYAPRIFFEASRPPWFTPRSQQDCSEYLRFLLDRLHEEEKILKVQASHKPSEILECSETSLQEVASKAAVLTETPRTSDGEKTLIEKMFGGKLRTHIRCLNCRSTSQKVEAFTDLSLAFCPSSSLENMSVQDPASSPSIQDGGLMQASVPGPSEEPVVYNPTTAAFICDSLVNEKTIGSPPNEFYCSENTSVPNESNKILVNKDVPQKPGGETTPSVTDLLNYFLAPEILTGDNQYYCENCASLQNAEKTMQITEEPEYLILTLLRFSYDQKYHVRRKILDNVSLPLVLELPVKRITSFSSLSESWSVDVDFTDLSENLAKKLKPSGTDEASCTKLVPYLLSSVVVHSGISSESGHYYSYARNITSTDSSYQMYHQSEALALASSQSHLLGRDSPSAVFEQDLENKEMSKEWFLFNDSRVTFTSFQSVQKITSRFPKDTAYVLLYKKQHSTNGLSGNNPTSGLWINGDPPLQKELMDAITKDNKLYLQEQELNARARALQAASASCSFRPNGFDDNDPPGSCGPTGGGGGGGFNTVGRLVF
Method in brief: as §1

USP39 = target: T3, USP39 (UniProt Q53GS9)
T3 sequence (whole entry): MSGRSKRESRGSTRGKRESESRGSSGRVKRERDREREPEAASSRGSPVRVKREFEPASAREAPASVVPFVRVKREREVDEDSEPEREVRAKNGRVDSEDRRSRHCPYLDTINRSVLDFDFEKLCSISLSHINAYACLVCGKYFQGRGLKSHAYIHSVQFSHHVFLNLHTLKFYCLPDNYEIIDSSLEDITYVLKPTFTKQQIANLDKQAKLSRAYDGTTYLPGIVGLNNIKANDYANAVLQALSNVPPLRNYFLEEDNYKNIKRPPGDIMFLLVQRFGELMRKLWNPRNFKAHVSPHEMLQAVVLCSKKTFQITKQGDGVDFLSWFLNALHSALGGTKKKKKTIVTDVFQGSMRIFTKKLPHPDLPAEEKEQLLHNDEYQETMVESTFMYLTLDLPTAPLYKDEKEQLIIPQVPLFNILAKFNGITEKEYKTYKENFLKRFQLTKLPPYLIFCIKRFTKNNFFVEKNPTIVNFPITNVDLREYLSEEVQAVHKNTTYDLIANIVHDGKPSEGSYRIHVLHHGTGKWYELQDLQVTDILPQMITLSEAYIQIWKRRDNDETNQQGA
Method in brief: as §1

USP4 = target: T4, USP4 (UniProt Q13107)
T4 sequence (whole entry): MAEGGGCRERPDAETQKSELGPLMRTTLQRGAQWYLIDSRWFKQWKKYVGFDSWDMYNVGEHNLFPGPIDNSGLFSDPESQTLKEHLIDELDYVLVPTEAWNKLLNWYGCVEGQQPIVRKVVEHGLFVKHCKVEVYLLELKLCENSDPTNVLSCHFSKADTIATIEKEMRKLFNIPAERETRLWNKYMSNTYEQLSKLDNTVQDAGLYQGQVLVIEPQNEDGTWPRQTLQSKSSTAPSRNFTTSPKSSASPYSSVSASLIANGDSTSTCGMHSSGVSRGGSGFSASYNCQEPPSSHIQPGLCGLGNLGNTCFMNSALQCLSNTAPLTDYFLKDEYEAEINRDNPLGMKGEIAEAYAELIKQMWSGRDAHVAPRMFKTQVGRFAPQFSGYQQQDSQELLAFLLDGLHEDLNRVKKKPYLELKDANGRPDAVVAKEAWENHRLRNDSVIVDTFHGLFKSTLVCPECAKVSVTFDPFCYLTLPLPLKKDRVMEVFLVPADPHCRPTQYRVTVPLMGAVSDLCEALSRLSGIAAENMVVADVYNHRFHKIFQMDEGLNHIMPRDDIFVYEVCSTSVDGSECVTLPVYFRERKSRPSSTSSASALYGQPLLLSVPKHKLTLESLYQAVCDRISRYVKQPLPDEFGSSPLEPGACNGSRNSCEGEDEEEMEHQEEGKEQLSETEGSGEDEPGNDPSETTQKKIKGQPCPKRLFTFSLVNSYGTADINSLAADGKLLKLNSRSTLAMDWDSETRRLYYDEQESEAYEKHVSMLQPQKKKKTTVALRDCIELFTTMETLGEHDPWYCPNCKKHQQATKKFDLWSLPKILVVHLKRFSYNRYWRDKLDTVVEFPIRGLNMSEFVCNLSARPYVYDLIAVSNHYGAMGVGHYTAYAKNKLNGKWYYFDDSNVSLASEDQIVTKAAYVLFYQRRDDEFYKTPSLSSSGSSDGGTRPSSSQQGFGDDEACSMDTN
Method in brief: as §1

Measured: log2 ratio of Biotin-Ahx-Ub-VS probe labelling

Sequence of USP34 (Q70CQ2 whole entry, the tested form may be a part): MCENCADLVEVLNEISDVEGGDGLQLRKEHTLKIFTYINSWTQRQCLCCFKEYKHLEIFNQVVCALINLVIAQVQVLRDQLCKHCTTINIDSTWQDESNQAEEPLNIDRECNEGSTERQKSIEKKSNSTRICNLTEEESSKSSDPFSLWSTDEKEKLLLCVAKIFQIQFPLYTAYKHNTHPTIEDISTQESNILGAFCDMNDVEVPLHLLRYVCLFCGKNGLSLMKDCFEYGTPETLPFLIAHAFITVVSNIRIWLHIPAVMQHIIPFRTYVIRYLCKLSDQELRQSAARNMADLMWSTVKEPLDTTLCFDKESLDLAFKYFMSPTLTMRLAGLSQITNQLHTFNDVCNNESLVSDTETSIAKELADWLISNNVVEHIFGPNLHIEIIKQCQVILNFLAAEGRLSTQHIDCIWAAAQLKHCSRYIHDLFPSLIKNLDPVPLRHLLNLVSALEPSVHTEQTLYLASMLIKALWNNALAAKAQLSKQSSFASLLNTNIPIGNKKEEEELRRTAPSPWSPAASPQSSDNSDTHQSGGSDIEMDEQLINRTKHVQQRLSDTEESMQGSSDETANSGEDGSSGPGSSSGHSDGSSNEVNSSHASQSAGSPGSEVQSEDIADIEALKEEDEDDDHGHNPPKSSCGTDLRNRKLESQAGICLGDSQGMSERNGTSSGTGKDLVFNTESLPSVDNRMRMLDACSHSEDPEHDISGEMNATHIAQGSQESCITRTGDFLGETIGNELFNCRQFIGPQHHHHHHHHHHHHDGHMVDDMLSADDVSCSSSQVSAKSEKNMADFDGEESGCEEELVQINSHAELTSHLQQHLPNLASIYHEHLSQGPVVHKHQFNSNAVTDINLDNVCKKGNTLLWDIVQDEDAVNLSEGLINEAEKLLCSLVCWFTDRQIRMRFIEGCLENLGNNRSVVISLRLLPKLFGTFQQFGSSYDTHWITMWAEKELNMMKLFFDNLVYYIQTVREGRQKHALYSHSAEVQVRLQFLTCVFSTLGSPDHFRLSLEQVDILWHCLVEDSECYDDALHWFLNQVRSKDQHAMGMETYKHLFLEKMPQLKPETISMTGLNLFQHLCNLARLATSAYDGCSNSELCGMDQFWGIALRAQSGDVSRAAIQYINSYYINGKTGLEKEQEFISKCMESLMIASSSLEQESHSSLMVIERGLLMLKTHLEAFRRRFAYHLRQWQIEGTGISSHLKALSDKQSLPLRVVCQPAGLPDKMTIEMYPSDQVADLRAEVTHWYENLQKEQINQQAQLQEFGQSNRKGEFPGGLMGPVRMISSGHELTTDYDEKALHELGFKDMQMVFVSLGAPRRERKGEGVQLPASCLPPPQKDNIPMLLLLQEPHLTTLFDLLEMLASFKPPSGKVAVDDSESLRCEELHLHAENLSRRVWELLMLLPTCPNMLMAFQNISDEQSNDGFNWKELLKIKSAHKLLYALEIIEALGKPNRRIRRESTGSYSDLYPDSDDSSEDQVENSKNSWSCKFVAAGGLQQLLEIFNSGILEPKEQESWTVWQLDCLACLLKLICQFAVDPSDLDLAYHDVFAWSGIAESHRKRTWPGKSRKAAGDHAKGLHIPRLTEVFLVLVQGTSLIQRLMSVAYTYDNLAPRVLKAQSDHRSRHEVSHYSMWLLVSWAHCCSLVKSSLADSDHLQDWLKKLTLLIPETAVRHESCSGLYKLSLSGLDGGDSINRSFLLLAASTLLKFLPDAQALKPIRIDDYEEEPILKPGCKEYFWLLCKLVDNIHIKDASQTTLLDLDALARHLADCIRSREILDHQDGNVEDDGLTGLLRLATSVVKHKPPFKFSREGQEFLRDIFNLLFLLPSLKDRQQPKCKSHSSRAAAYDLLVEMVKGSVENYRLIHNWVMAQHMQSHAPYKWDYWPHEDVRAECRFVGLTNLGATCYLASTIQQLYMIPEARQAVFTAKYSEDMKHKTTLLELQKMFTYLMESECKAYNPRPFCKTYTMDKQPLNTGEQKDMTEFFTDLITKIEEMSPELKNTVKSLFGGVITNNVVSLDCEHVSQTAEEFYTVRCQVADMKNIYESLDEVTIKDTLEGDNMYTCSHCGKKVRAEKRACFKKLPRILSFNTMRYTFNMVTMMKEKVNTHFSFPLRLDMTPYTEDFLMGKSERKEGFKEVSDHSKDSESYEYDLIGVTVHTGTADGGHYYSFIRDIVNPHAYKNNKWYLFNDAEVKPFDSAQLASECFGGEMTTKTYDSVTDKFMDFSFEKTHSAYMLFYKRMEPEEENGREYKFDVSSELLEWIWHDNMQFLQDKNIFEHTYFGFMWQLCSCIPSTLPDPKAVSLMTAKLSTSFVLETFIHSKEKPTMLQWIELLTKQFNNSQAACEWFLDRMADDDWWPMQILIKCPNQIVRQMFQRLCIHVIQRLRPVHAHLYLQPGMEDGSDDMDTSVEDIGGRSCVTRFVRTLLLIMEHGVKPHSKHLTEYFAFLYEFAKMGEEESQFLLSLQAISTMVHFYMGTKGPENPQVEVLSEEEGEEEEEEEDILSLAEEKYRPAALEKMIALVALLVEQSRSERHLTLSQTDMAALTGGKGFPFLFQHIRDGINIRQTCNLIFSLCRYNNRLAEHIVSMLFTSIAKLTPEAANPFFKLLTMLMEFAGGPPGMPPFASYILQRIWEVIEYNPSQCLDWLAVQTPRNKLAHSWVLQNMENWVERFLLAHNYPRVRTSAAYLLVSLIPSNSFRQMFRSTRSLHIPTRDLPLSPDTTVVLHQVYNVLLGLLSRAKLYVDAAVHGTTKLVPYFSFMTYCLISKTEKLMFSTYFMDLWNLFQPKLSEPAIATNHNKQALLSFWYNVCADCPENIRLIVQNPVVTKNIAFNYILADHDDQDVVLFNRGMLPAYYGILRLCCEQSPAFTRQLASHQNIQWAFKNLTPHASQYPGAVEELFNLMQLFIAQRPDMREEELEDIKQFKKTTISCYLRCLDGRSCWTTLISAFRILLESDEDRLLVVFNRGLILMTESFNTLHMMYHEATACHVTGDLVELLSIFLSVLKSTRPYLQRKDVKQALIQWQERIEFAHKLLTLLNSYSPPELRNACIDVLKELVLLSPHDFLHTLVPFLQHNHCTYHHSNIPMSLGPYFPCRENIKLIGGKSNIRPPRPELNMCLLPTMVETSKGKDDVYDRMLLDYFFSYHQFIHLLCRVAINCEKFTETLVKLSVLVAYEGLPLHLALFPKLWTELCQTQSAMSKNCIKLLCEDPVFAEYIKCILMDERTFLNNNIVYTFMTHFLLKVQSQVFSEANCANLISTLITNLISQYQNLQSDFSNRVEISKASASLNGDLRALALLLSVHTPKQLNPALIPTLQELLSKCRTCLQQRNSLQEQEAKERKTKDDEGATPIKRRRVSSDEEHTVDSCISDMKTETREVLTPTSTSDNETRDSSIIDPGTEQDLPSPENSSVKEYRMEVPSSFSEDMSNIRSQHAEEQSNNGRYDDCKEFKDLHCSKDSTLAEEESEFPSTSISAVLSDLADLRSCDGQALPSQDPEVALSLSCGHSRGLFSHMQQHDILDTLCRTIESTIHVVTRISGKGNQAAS

CC(NC(=O)CCl)c1cc2n(n1)CCCC2.Cl (stereo not given)
inactive: USP34 -0.00259 | USP36 0.028 | USP38 -0.215 | USP39 -0.149 | USP4 -0.121

— the supplement of paper PMC11732987, “Enantioselective OTUD7B fragment discovery through chemoproteomics screening and high-throughput optimisation” (Communications Chemistry, 2025)
